Data reported in article PMC4552634, “A New Set of Chemical Starting Points with Plasmodium falciparum Transmission-Blocking Potential for Antimalarial Drug Discovery” (PLoS ONE, 2015).
Out of some 13,000 compounds screened, about 3,200 (25%) showed an effect of 50% or more. This is one part of the list.

What follows are compounds tested on P. falciparum stage V gametocytes. Conditions: 48 h, 5 µM; inhibitor.
Parameters: BacTiter-Glo ATP luminescence viability of purified stage V gametocytes in 384-well plates, per cent inhibition versus DMSO

| SMILES | % Inhibition [%] |
| --- | --- |
| N=c1ccn(CC(=NO)c2ccc(Cl)c(Cl)c2)cc1 [TCMDC-139033] | -35.74 |
| O=C(NCCCNc1nc2ccccc2[nH]1)c1cccc(OC(F)(F)F)c1 [TCMDC-140754] | -24.04 |
| CCC[C@@H]1CCN[C@H]([C@H](O)c2ccnc3ccc(OC)cc23)C1 [TCMDC-138233] | -1.678 |
| O=C(/C=C/c1ccc(Cl)cc1)NCCCCCN1CCCC(C(=O)Nc2ccc(F)c(Cl)c2)C1 (stereo not drawn) [TCMDC-136113] | 4.941 |
| COc1ccc2ncc(F)c(CCN3CCC4(CC3)COC(c3cc5c(cn3)OCCO5)=N4)c2n1 [TCMDC-135741] | 93.18 |
| Cc1cc(N(C)C2CCN(CC3CCCCC3)C2)nc(Nc2ccc(Br)cc2)n1 (stereo not drawn) [TCMDC-137023] | -48.72 |
| CCOc1cc(/C=N/Nc2nc3ccccc3[nH]2)ccc1OCc1ccc([N+](=O)[O-])cc1 [TCMDC-124191] | -53.42 |
| Cc1nc(NC2=NCN(CCCN3CCOCC3)CN2)nc2c(C)cccc12 [TCMDC-125086] | 47.98 |
| CC(C)(C)c1ccc2nc(-c3ccc(/C=C/C(=O)NCc4ccc(Cl)c(Cl)c4)cc3)[nH]c2c1 [TCMDC-140457] | 61.32 |
| Nc1cc2c(C3CCN(CC4CCN(C(=O)/C=C/c5ccc(Cl)c(Cl)c5)CC4)CC3)c[nH]c2cn1 [TCMDC-140133] | 101.5 |
| CC1(C)N=C(N)N=C(N)N1OCc1cc2ccccc2cc1CON1C(N)=NC(N)=NC1(C)C [TCMDC-131627] | 15.22 |
| CS(=O)(=O)c1ccc(CNCc2ccc(-c3cccc(-c4nc5ccc(C(F)(F)F)cc5[nH]4)c3)cc2)cc1 [TCMDC-132897] | 17.9 |
| O=C1COC2(CN1CC1CCN(Cc3ccc(O)c(Cl)c3)C1)c1ccccc1-c1ccccc12 (stereo not drawn) [TCMDC-136343] | -1.738 |
| O=[N+]([O-])c1ccc2c(-c3ccccc3)c(-c3ccccc3)n(O)c2c1 [TCMDC-137050] | 9.077 |
| Cc1cccc(C)c1CNc1nc(N2CCOCC2)cc2c(C)c(C)[nH]c12 [TCMDC-134210] | 43.54 |
| O=S(=O)(Nc1cc2c(cc1OCc1ccccc1)CCN(C1CCC1)CC2)c1ccc(-c2ccc(Cl)cc2)cc1 [TCMDC-136027] | -11.35 |
| CCCc1cc(Cc2cnc(N)nc2N)ccc1OCCCCCC(=O)OCC [TCMDC-137232] | -11.7 |
| COc1ccccc1Cn1ccnc1SCC(=O)Nc1cc(C(F)(F)F)ccc1Cl [TCMDC-124736] | -16.43 |
| O=C(Nc1ccc(F)cc1F)NC1CCN(c2ccnc3cc(Cl)ccc23)C1 (stereo not drawn) [TCMDC-133658] | -14.22 |
| COc1ccc(NC(=O)[C@H](Cc2ccccc2)Nc2cc(C)nc(NCCN3CCCC3)n2)cc1 [TCMDC-134924] | 85.56 |
| Cc1nnsc1C(=O)Nc1cccc(-c2cccc(-c3nc4ccccc4[nH]3)c2)c1 [TCMDC-137078] | 82.4 |
| O=C(Nc1cccc(-c2cccc(-c3nc4ccc(C(F)(F)F)cc4[nH]3)c2)c1)c1ccncc1 [TCMDC-136963] | -4.28 |
| CCCCC(CC)CN1C(=O)C(c2ccccc2)(c2ccccc2)N=C1N (stereo not drawn) [TCMDC-136814] | -93.32 |

| SMILES | % Inhibition [%] |
| --- | --- |
| COc1ccc(CNC2CCN(C)CC2)cc1-c1ccc(S(=O)(=O)NC2CCC2)s1 [TCMDC-132254] | 75.62 |
| Cc1ccc(N2C(N)=NC(N)=NC2(C)C)cc1 [TCMDC-131578] | 18.97 |
| Nc1cc(C=Cc2ccc(O)cc2)nc2ccccc12 [TCMDC-138973] | -27.13 |
| O=[N+]([O-])c1ccc(Nc2nc(N/N=C/c3ccc(-c4ccc([N+](=O)[O-])cc4)o3)nc(Nc3ccccc3)n2)cc1 [TCMDC-123858] | -4.596 |
| COCCNCc1ncsc1-c1ccc2c(Nc3cc(O)c(Cl)cc3F)ccnc2c1 [TCMDC-138441] | 3.438 |
| COc1cc2nc(N3CCC(CNC(=O)/C=C/c4cccc(C)c4)CC3)nc(N)c2cc1OC [TCMDC-138156] | -2.985 |
| O=C(Cc1cccc(Cl)c1)N1CCc2cc3nccc(N4CCN5CCC[C@H]5C4)c3cc21 [TCMDC-140038] | 0.313 |
| CCC(C(=O)Nc1ccccc1)n1nc(-c2ccc(C)c(S(=O)(=O)N3CCCCC3)c2)ccc1=O (stereo not drawn) [TCMDC-124712] | -71.76 |
| Cc1ccc(C)c(S(=O)(=O)Nc2ccc(Br)cc2C(=O)Nc2cccc(C(F)(F)F)c2)c1 [TCMDC-141482] | 10.24 |
| NCCNc1ccc([N+](=O)[O-])cc1C(=O)Nc1cccc(C(F)(F)F)c1 [TCMDC-123677] | 3.903 |
| Oc1ccc(CCNc2nc(NCc3ccccc3-c3cccc(Cl)c3)nc(N3CCNCC3)n2)cc1 [TCMDC-133784] | -2.358 |
| CCN(Cc1cccc2ccccc12)c1ccc2nc(N)nc(N)c2c1 [TCMDC-137765] | -46.6 |
| COc1cc(OC)cc(-c2nn(-c3ccc([N+](=O)[O-])cc3C#N)c(=S)n2CC2CCCO2)c1 (stereo not drawn) [TCMDC-134716] | 96.39 |
| Cc1ccc(O)c(Nc2c3c(c(C#N)c4nc5ccccc5n24)CCC3)c1 [TCMDC-124227] | 16.2 |
| CCN(CCCN1CCCCC1)c1cc(C)nc(Nc2ccc(F)c(C(F)(F)F)c2)n1 [TCMDC-132433] | 31.89 |
| Cc1cc(N[C@@H](Cc2ccccc2)C(=O)NC2CCCC2)nc(Nc2ccccc2)n1 [TCMDC-134856] | 16.45 |
| CCN(CC)C(=O)c1cccc(C=Cc2ccc(-c3c(C)[nH]c(C)c(Cl)c3=O)cc2)c1 [TCMDC-135819] | 53.1 |
| N#Cc1ccc(NC(=NCCc2c[nH]c3ccccc23)Nc2ccc(-c3ccccc3)cc2)c(O)c1 [TCMDC-140211] | -66.19 |
| COc1cc(-n2cnc3cc(-c4ccc([N+](=O)[O-])cc4)sc3c2=O)ccc1OCCN1CCCC1 [TCMDC-138916] | 104.9 |
| Cc1ccc(NC(=O)NC2CCN(CCC(NC(=O)Cc3ccccc3)c3ccc(Cl)c(Cl)c3)CC2)cc1 (stereo not drawn) [TCMDC-141708] | -50.52 |
| Nc1cccc(CNCc2cccc(-c3cccc(-c4nc5ccccc5[nH]4)c3)c2)c1 [TCMDC-132942] | -10.95 |
| CCCCNCc1ccc(-c2nc(CN(CCCn3ccnc3)C(=O)NC3CC3c3ccccc3)cs2)cc1 (stereo not drawn) [TCMDC-141638] | 80.86 |
| O=C(Nc1ccc2c(c1)CCC2)c1cccc(CN2CCCN(Cc3cccc(O)c3)CC2)c1 [TCMDC-135957] | 14.29 |

| SMILES | % Inhibition [%] |
| --- | --- |
| COCCn1c(-c2nc(-c3ccc(F)cc3)cnc2N)nc2ccccc21 [TCMDC-138875] | 21.39 |
| CN(C)c1ccc2c(c1)Sc1cc(N(C)C)ccc1N2C(=O)CCCC(=O)O [TCMDC-125778] | 104 |
| O=C1COc2ccccc2N1C/C=C(\CN1CCC(c2ccccc2)CC1)c1cc(Cl)cc(Cl)c1 [TCMDC-134528] | -40.54 |
| Cc1cc(N[C@@H](Cc2ccccc2)C(=O)NCc2cccc(F)c2)nc(NCCc2ccc(F)cc2)n1 [TCMDC-134785] | 98.48 |
| CCOc1cc(C)ccc1C1CCN(CCCCNC(=O)c2coc(-c3ccc(Cl)cc3)c2)CC1 [TCMDC-138530] | -52.9 |
| CCCCCc1cc(O)c2c3c(c(=O)oc2c1)CN(C)CC3 [TCMDC-124170] | 9.829 |
| O=C(/C=C/c1ccc(Cl)c(Cl)c1)NCCCCCN1CCC(NC(=S)Nc2ccc(F)cc2F)CC1 [TCMDC-135900] | 33.5 |
| CO/C(=C\C=C\c1cc2cc(Cl)c(Cl)cc2[nH]1)C(=O)NCCCN1CCN(c2cccc(Cl)c2)CC1 [TCMDC-139141] | 15.28 |
| CCn1ncc2c(NC3CCOCC3)c(CNC(=O)c3ccnn3C)c(C)nc21 [TCMDC-136560] | 97.63 |
| CCc1cn2c3c(cc(C(=O)N[C@@H](Cc4cccc(F)c4)[C@H](O)CNC4CC4)cc13)N(C)S(=O)(=O)CC2 [TCMDC-135651] | -23.22 |
| CC(CCc1ccccc1)NCC(O)c1cccc([N+](=O)[O-])c1 (stereo not drawn) [TCMDC-125728] | -0.1444 |
| CN(C)c1ccc(CN2CCC(NC(=O)c3ccc(-c4cccc(F)c4)s3)CC2)cc1 [TCMDC-134327] | -0.6628 |
| CC[C@H]1CN2CC[C@H]1C[C@H]2[C@H](O)c1cc(-c2cccc(Cl)c2)nc2ccc(OC)cc12 [TCMDC-141215] | 86 |
| Cc1ccccc1Cn1c(CN2CCC(C(=O)NC3CC3)CC2)cc2ccccc21 [TCMDC-134259] | 50.21 |
| N#CC(c1ccc(Cl)cc1)c1ccc2c(C(F)(F)F)cc(C(F)(F)F)nc2n1 (stereo not drawn) [TCMDC-124176] | 9.763 |
| CCOC(=O)c1[nH]c(-c2ccc(-c3ccccc3)cc2)nc1N [TCMDC-131797] | -4.943 |
| COc1ccc(C(=O)CCC(=O)N(Cc2ccc(-c3ccc(CNCCc4ccc(S(C)(=O)=O)cc4)cn3)cc2)C(C)CN(C)C)cc1F (stereo not drawn) [TCMDC-141512] | 102.4 |
| Cc1ccc(Cn2ncc(N3CCCNCC3)c(Cl)c2=O)cc1NC(=O)Nc1ccc(-c2ccccc2)cc1 [TCMDC-141924] | 99.19 |
| CN1CCC(NCc2cccc(-c3ccc(S(=O)(=O)NCCN4CCCC4)c(F)c3)c2)CC1 [TCMDC-132222] | 88.17 |
| CN(C)S(=O)(=O)c1ccc(C(=O)N(c2nc(-c3ccccc3)cs2)C2CCCCC2)cc1 [TCMDC-123561] | -34.43 |
| Cc1cccc2nc(-c3cccc(-c4cccc(NC(=O)NC5CC5c5ccccc5)c4)c3)[nH]c12 (stereo not drawn) [TCMDC-133254] | -21.78 |
| Brc1ccc(Nc2ccnc3cc(-c4nccs4)ccc23)cc1Oc1ccnc2cc(-c3nccs3)ccc12 [TCMDC-138299] | 0.7997 |
| Cc1cccnc1CNc1nccc2c(C)c(C)[nH]c12 [TCMDC-134148] | -85.57 |
